Test results reported in PMC4336329 (PLoS ONE, 2015).
Hit rate of the full screen: of about 310,000 compounds, about 14,000 (4.5%) showed an effect of 50% or more. Effects have a minus sign here. The sample as a whole holds a higher share of strong results than the screen did.

Each compound was assayed against human ether-à-go-go-related gene (hERG) potassium channel (human, UniProt Q12809) (assay: primary screen, population patch clamp on CHO cells stably expressing hERG; higher = less effect of the substance).
Sequence of human ether-à-go-go-related gene (hERG) potassium channel (Q12809 whole entry, looked up): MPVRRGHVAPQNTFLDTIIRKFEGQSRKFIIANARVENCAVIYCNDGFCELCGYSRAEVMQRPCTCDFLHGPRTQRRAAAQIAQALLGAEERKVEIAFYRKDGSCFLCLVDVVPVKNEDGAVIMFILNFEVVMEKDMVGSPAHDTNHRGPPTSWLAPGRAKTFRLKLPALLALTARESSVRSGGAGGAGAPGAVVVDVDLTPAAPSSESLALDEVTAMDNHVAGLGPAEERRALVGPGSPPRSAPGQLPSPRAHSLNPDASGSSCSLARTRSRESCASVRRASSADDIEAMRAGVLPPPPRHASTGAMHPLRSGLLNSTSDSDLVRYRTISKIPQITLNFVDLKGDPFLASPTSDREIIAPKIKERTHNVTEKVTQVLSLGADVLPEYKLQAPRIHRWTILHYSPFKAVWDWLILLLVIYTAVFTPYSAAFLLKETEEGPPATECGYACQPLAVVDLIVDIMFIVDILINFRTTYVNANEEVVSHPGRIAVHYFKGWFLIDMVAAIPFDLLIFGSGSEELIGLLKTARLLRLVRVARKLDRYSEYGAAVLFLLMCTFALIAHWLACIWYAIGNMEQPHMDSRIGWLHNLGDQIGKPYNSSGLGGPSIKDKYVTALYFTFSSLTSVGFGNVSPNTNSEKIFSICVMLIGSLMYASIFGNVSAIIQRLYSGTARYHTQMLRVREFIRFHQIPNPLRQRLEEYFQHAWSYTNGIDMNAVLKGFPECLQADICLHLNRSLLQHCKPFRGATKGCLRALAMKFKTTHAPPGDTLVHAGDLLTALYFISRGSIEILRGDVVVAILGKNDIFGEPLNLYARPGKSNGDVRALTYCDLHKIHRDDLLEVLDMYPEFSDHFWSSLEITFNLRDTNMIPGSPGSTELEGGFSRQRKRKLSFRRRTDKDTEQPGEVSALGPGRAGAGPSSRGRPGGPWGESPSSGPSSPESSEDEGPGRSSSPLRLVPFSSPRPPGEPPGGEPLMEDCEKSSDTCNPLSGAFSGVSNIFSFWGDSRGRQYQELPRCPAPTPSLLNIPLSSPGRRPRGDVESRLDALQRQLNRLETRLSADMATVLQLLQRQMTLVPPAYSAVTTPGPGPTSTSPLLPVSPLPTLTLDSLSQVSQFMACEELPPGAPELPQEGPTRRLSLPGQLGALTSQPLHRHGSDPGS
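Note: peak tail current of the secondary pulse compared with the same well before compound.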

| SMILES | hERG current change (%, negative = inhibition) at 10uM |
| --- | --- |
| CCCNC(=S)N1CCN(c2nc(C)nc3sc4c(c23)CCCC4)CC1 | -31.5% |
| COc1ccc(N(CC(=O)NCCSc2ccccn2)S(=O)(=O)c2ccc(C)cc2)cc1OC | -17.7% |
| CN(C)CCCn1c(SCc2c(Cl)cccc2Cl)nnc1-c1ccncc1.O=C(O)C(=O)O | -0.471% |
| COc1ccc(C(OCC(O)CN(C)C2CCCCC2)c2ccc(OC)cc2)cc1 (centres unmarked) | -69.8% |
| COc1cc(C)ccc1OCCOc1c(C)cccc1Cl | 2.01% |
| COc1ccc(OC)c(C2=NOC(C(=O)Nc3cccnc3)C2)c1 (centres unmarked) | -9.42% |
| Fc1ccc(CN2CC[C@H]3C=CCc4cccc(c43)C2)cc1 | -30.2% |
| Cc1ccc(C(=O)NCCN2CCOCC2)cc1S(=O)(=O)N1CCCCC1 | -20.7% |
| CCN(CC)c1ccc(/C=N/OCC(=O)Nc2cccc(C)c2)cc1 | -2.16% |
| c1ccc(CC2CCN(Cc3nc(-c4ccccc4)no3)CC2)cc1 | -8.93% |
| O=C(CN1CCCC1)Nc1ccc(Oc2ccc(NC(=O)CN3CCCC3)cc2)cc1 | 17.3% |
| Cc1ccccc1N1CCN(C2CCCN(C(=O)c3cnsn3)C2)CC1 (centres unmarked) | -58.2% |
| COC(=O)c1[nH]c2cccc(C)c2c1NC(=O)CN1CCN(C(=O)c2ccco2)CC1 | -16.9% |
| C=CCn1c(SCc2ccc(C(=O)NCCO)cc2)nc2sc(C)c(C)c2c1=O | -61.6% |
| COC(=O)c1ccc(COC(=O)CNC(=O)CNC(=O)c2ccc(OC)cc2)cc1 | -6.8% |
| CCN1CCN(S(=O)(=O)c2cc(C(=O)O)ccc2Cl)CC1.Cl | -3.34% |
| CC1CCC(CN2C(Nc3ccccc3)=NC[C@@H]2C)CC1 (some centres unmarked) | -9.6% |
| Cc1ccc(CCNC(=O)C23CN(Cc4ccccc4)CC2C(c2cccc([N+](=O)[O-])c2)=NO3)cc1 (centres unmarked) | -14.8% |
| O=C(Nc1cccc(C(F)(F)F)c1)c1cc[n+]([O-])cc1 | 21.2% |
| CC(C)CCn1c(=O)c2ccccc2n2c(CN3CCOCC3)nnc12 | -11.9% |
| ClCc1ncc(-c2ccc(Cl)cc2)o1 | 33.5% |
| CN(Cc1ccc(F)cc1)C(=O)c1cccc(OC2CCN(C3CCCC3)CC2)c1 | -61% |

| SMILES | hERG current change (%, negative = inhibition) at 10uM |
| --- | --- |
| Cc1ccccc1C(=O)c1cccn1CC(=O)NCCCN1CCCCC1 | -41.9% |
| CCOC(=O)c1sc(NC(=O)CSc2nnc(Cc3ccccc3)o2)c(C(=O)OCC)c1C | 9.46% |
| O=C(CN1CCN(Cc2ccccc2)CC1)N/N=C/c1ccco1 | -5.43% |
| COc1ccc(CCNC(=O)COC(=O)Cc2ccc(OC)cc2)cc1 | 9.48% |
| CCOc1cc(CNCCO)c(Cl)cc1OCC(=O)NCCc1ccccc1 | -6.82% |
| O=C(COc1ccc(S(=O)(=O)N2CCOCC2)cc1)NCCc1ccccc1 | -13.4% |
| CCc1cc(C(=O)OC)c(NC(=O)CSc2nccn2C)s1 | -56.9% |
| CCn1c2ccccc2c2cc(CC(N)=O)ccc21 | 5.3% |
| CS(=O)(=O)N(C(=O)NC(=O)NC1CCS(=O)(=O)C1)C1CCCCC1 (centres unmarked) | 4.13% |
| COC1CCN(C(=O)CC2C(=O)NCCN2CC(C)(C)C)CC1 (centres unmarked) | 18.5% |
| CC1(C)C(/C=C/C=C/C=C/C=C2\N(CCCCS(=O)(=O)[O-])c3ccc4ccccc4c3C2(C)C)=[N+](CCCCS(=O)(=O)[O-])c2ccc3ccccc3c21.[Na+] | -15.5% |
| CC(OC(=O)c1ccc(-c2ccc(O)cc2)cc1)C(=O)NC1CCCCC1C (centres unmarked) | -6.35% |
| COCCNc1nnc(SCC(=O)Nc2cc(-c3ccccc3)nn2-c2ccccc2)s1 | -50.9% |
| Cc1ccc(C(=O)O/N=C(\N)c2nonc2N)cc1 | -8.67% |
| CCCCOC(=O)C(C#N)c1nc2ccccc2nc1N1CCN(Cc2ccc3c(c2)OCO3)CC1 (centres unmarked) | -7.01% |
| Cc1nn(CC(=O)N2CCCCCC2)c(=O)c2cc3occc3n12 | 14.6% |
| COc1ccc(C(=O)/C=C2\NCCc3cc(OC)c(OC)cc32)cc1OC | 11.6% |
| COc1ccc(/C=N/NC(=O)c2ccc(NC(=O)C3CCCCC3)cc2)cc1O | 24.3% |
| Cc1ccc(NC(=O)C(C)Sc2nnc(-c3cccnc3)o2)cc1 (centres unmarked) | 11.9% |
| O=C(Nc1cc(S(=O)(=O)N2CCOCC2)ccc1Oc1ccc(F)cc1)C1=COCCO1 | -69.8% |
| CCCCn1c(CN2CCN(CCO)CC2)nc2ccccc21 | -66% |
| CCCCC(=O)NC(=S)Nc1c(C)cc(Br)cc1C | 2.71% |

| SMILES | hERG current change (%, negative = inhibition) at 10uM |
| --- | --- |
| CN1CCCN(C(=O)c2cc(-c3cccc4ccccc34)nc3ccccc23)CC1.Cl | -59.4% |
| CC(C)=CCN1CCN(Cc2cccc3nccnc23)CC1CCO (centres unmarked) | -8.42% |
| CN(C(=O)c1ccccc1OC1CCN(S(C)(=O)=O)CC1)C1CCOC1 (centres unmarked) | 11.7% |
| O=C(COc1ccccc1)NC1CCN(Cc2ccccc2)CC1 | -50.4% |
| O=c1nc(-c2ccccc2)c2ccccc2[nH]1 | -1.29% |
| COc1ccc(C(=O)NCC(=O)N2CCN(c3ccc(F)cc3)CC2)cc1 | -1.94% |
| O=C(Nc1c2c(nc3ccccc13)CCCC2)c1ccccc1Cl | 17.2% |
| COc1nc(Oc2ccc(=O)n(C)n2)nc(N(C)C)n1 | 0.595% |
| CCOC(=O)C(C)n1nc(-c2ccccc2)c2ccccc2c1=O (centres unmarked) | 15.9% |
| Cc1cc(=O)oc2cc(OS(C)(=O)=O)ccc12 | 4.31% |
| COc1ccc(CCNC(=O)CCC(=O)Nc2nnc(C(C)C)s2)cc1OC | 10.4% |
| Cc1ccc(-c2nnc(SCC(=O)N3CCCC3)o2)cc1C | -0.309% |
| COc1ccc(/C=C(/NC(=O)c2ccccc2)C(=O)NCCCn2ccnc2)cc1OC | 19% |
| O=C(c1ccco1)N1CCCN(Cc2cn[nH]c2-c2ccc(-c3ccccc3)cc2)CC1 | -59.3% |
| Cc1cc(=O)[nH]c(N/N=C/c2sccc2C)n1 | -1.84% |
| CCOc1ccccc1C(=O)NC1CC2CCCC(C1)N2Cc1ccccc1 (centres unmarked) | -54.5% |
| O=S(=O)(Cc1ccccc1)NCC1CCCN(Cc2ccc(F)c(F)c2)C1 (centres unmarked) | -44.2% |
| CCOC(=O)CNC(=O)N1CCCC(C(=O)c2ccc3c(c2)OCO3)C1 (centres unmarked) | 11.1% |
| CN(Cc1ccc(Br)cc1)CC(O)COc1cccc(Br)c1 (centres unmarked) | -28.5% |
| COc1ccc(-c2nnc(SCC(=O)Nc3cc(C)on3)o2)cc1 | 14.4% |
| CCN(CC)C(=O)c1cnn(-c2ccccc2)c1NC(=O)c1ccco1 | -12.8% |
| O=C(CSc1nnnn1-c1ccc(F)cc1)NCc1cccs1 | -0.104% |

| SMILES | hERG current change (%, negative = inhibition) at 10uM |
| --- | --- |
| O=C(NC(=S)Nc1ccccc1N1CCOCC1)c1ccco1 | 9.73% |
| CC(C)Cn1c(N)c(C(=O)COC(=O)c2cccc(Cl)c2)c(=O)n(C)c1=O | -6.08% |
| C[C@H](N)C(=O)N1CCC(C(=O)N[C@@H](Cc2ccccc2)C(=O)Nc2ccc(F)cc2)CC1 | -5.88% |
| CC(C)NC(=O)C(=O)Nc1cc2c3c(c1)CCC(=O)N3CCC2 | 11.4% |
| CC1CCN(S(=O)(=O)c2ccc3c(c2)NC(=O)CS3)CC1 | -52.2% |
| CN(CC1CCCN(CCc2ccc(Cl)cc2)C1)C(=O)CC(F)(F)F (centres unmarked) | -60.5% |
| Cc1ccc(NC(=O)COC(=O)c2ccc3c(c2)OCCO3)cc1S(=O)(=O)N1CCOCC1 | 6.16% |
| O=C(N/N=C/c1ccc([N+](=O)[O-])o1)C1CCCC1 | 10.6% |
| O=c1[nH]nc(Cc2ccccc2)c2ccccc12 | 4.16% |
| Nc1nc2c(Cl)ccc(Cl)c2s1 | 10.7% |
| COc1ccc(NC(=O)CSc2nc(=O)n(CCN3CCOCC3)c3c2CCC3)cc1 | 0.105% |
| Cn1c(N)c(C(=O)COC(=O)C2CCCC2)c(=O)n(C)c1=O | -20.6% |
| COc1ccccc1NC(=O)CCN1CCN(Cc2ccccc2)CC1 | -22.3% |
| O=C(Nc1ccc2c(c1)OCCO2)C1CCN(C(=O)c2ccc(F)cc2)CC1 | 3.73% |
| CCCCCC(=O)Nc1cccc(C2=NOC3(C2)C[C@H](C(N)=O)N(C(=O)COc2ccc(Cl)cc2)C3)c1 (some centres unmarked) | -22% |
| COc1ccc(OC)c(C(=O)COC(=O)c2c(OC)cccc2OC)c1 | 8.03% |
| O=C(COc1ccc(-c2nnc(N3CCCCC3)c3ccccc23)cc1)N1CCCCC1 | -32.3% |
| O=C(O)C(=O)O.c1ccc(-c2cc(N3CCOCC3)nc3ccccc23)cc1 | -11.6% |
| CC(=O)NCCn1c(SCc2cc(=O)n3cc(Cl)ccc3n2)nc2ccccc2c1=O | -50.7% |
| CCOc1ccccc1NC(=O)N1CCC(C(=O)c2ccc(F)cc2)CC1 | -32% |
